Test results: PubChem BioAssay (NCI)
This is part of a sample that, as a whole, favours compounds with a hit. Of some 83,000 tested, about 20% had one in any assay.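 Note: values are percent growth. 100 is the growth of untreated cells, values between 100 and 0 indicate rising inhibition; between -100 and 0 indicates cell death.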 A number with no mark means an inactive call. Active and inactive are the calls of the source. Rule for the calls: active = growth percent below 10; inactive = the rest.

These compounds were tested on SK-MEL-5 melanoma (assay: NCI-60 one-dose screen, 48 h (100 = growth as untreated, 0 = no growth, -100 = all killed)). Settings: 10 µM unless noted.

Row | SMILES | growth
1 | CC1=C(C)C(=O)C(Nc2ccc(C)cc2)=C(Br)C1=O | 94%
2 | Cc1ccc(N2CCN(C3=C(Cl)C(=O)c4ncccc4C3=O)CC2)cc1 | 90.4%
3 | COc1ccc2[nH]cc(-c3nc(N)nnc3-c3cn(C)c4ccc(Br)cc34)c2c1 | 15%
4 | O=C(/C=C/c1ccccc1Cl)Nc1ncc(Cc2cc(Cl)ccc2Cl)s1 | 25.7%
5 | CN(C)S(=O)(=O)c1ccc(-c2nc(C(Cl)Cl)nc3cc(-c4ccc(F)cc4)nn23)cc1 | 55.1%
6 | Fc1ccc(-c2cn3c(-c4c[nH]c5ccc(Br)cc45)csc3n2)cc1 | 95.2%
7 | C#Cc1nc(/C=C/CCCCCCC(=O)NO)cs1 | 63.2%
8 | C#C[C@]1(O)CC[C@H]2[C@@H]3CC=C4c5sc(Nc6ncccc6C)nc5CC[C@]4(C)[C@H]3CC[C@@]21C | 5.96% (active)
9 | CC(C)=CCC[C@](C)(O)[C@H]1CC[C@]2(C)[C@@H]1CC[C@@H]1[C@@]3(C)CC[C@H](N)C(C)(C)[C@@H]3CC[C@]12C | 84.2%
10 | Cc1cc2nc3c4cc(C#N)ccc4n(CCN(C)C)c3nc2cc1C | -89.5% (active)
11 | N#Cc1c(-c2cccs2)cc(-c2cnccn2)nc1SCC(=O)N/N=C/c1ccncc1 | 101%
12 | CCOC(=O)c1cccc(NC2=C(Cl)C(=O)C(C)=C(C)C2=O)c1 | 100%
13 | c1ccc(-c2cn3c(-c4c[nH]c5ccccc45)csc3n2)cc1 | 81%
14 | Cn1cc(-c2cc3ncnc(Nc4ccc(NC(=O)Nc5cc(C(C)(C)C)on5)cc4)c3s2)cn1 | 20.8%
15 | Nc1cc(C(=O)N/N=C\c2ccc(OC(F)F)c(OC3CCCC3)c2)nn1CC(O)c1ccccc1 (configuration not stated) | 97.1%
16 | COc1ccc(C2CC(c3cccc(OCCCCOc4cccc(C5=NOC(c6ccc(OC)cc6)C5)c4)c3)=NO2)cc1 (configuration not stated) | 97.5%

Row | SMILES | growth
17 | Cn1cc(-c2nnc(N)nc2-c2c[nH]c3ccc(F)cc23)c2cc(Br)ccc21 | 4.51% (active)
18 | C[C@H](Nc1ncnc2ccc(-c3cnc(Cl)c(NS(C)(=O)=O)c3)cc12)c1ccccc1 | -92.7% (active)
19 | O=C(CSc1nc2ccccc2c(=O)n1CCc1ccccc1)Nc1ccc(S(=O)(=O)Nc2ccc(Cl)nn2)cc1 | 98.6%
20 | NS(=O)(=O)c1ccc(Nc2nc(N/N=C/C=C/c3ccccc3)nc(Nc3ccccc3)n2)cc1 | 40.3%
21 | O=C1[C@H]2Cc3c([nH]c4ccccc34)[C@H](c3ccc(Br)cc3)N2C(=O)CN1C1CCN(CC2CCCCC2)CC1 | 69.6%
22 | CCc1cc2c(cc1Cl)nc1c(=O)[nH]c(=O)nc-1n2CCOCC(C)(C)C | 39.6%
23 | COc1ccc(-c2nc(C#N)c(N3CCC(S(=O)(=O)N4CCOCC4)CC3)o2)cc1 | 97.1%
24 | COC(=O)c1ccc(NC2=C(Cl)C(=O)c3nc(C)ccc3C2=O)cc1 | 68.4%
25 | Cc1nc(N)sc1-c1csc(Nc2ccc(C(F)(F)F)cc2)n1 | -43% (active)
26 | Cn1cc(-c2nnc(N)nc2-c2c[nH]c3ccc(Br)cc23)c2cc(Br)ccc21 | 101%
27 | NS(=O)(=O)c1ccc(Nc2nc(Nc3ccccc3)nc(N3N=C(c4ccc(Cl)cc4)CC3c3ccc(Cl)cc3)n2)cc1 (configuration not stated) | 51.9%
28 | CCCCc1nc2c(N)nc3ccccc3c2n1Cc1cccc(CN)c1 | 55%
29 | N#C/C(=C\c1ccc(-c2ccc(Cl)c(Cl)c2)o1)C(=O)Nc1ncc(Cc2ccc(Cl)cc2)s1 | 80.4%
30 | O=C1Nc2ccccc2/C1=C/c1ccc(OCC(=O)c2ccccc2)cc1 | 97.7%
31 | NS(=O)(=O)c1nnc(/N=C/c2c(O)[nH]c3ccccc23)s1 | 98.5%
32 | COc1cc(/C=C2/C(=O)Nc3ccc(Cl)cc32)ccc1OCc1ccc(Cl)cc1 | 89.2%

The compounds below were run on UACC-62 melanoma in the same assay as above. Settings: 10 µM unless noted.

Row | SMILES | growth
33 | CC1=C(C)C(=O)C(Nc2ccc(C)cc2)=C(Br)C1=O | 92.2%
34 | Cc1ccc(N2CCN(C3=C(Cl)C(=O)c4ncccc4C3=O)CC2)cc1 | 29.2%
35 | COc1ccc2[nH]cc(-c3nc(N)nnc3-c3cn(C)c4ccc(Br)cc34)c2c1 | 15.9%
36 | O=C(/C=C/c1ccccc1Cl)Nc1ncc(Cc2cc(Cl)ccc2Cl)s1 | 23.2%
37 | CN(C)S(=O)(=O)c1ccc(-c2nc(C(Cl)Cl)nc3cc(-c4ccc(F)cc4)nn23)cc1 | 26%
38 | Fc1ccc(-c2cn3c(-c4c[nH]c5ccc(Br)cc45)csc3n2)cc1 | 65.7%
39 | C#Cc1nc(/C=C/CCCCCCC(=O)NO)cs1 | 45.8%
40 | C#C[C@]1(O)CC[C@H]2[C@@H]3CC=C4c5sc(Nc6ncccc6C)nc5CC[C@]4(C)[C@H]3CC[C@@]21C | -25.9% (active)
41 | CC(C)=CCC[C@](C)(O)[C@H]1CC[C@]2(C)[C@@H]1CC[C@@H]1[C@@]3(C)CC[C@H](N)C(C)(C)[C@@H]3CC[C@]12C | 91%
42 | Cc1cc2nc3c4cc(C#N)ccc4n(CCN(C)C)c3nc2cc1C | -60.6% (active)
43 | N#Cc1c(-c2cccs2)cc(-c2cnccn2)nc1SCC(=O)N/N=C/c1ccncc1 | 91.4%
44 | CCOC(=O)c1cccc(NC2=C(Cl)C(=O)C(C)=C(C)C2=O)c1 | 94.7%
45 | c1ccc(-c2cn3c(-c4c[nH]c5ccccc45)csc3n2)cc1 | 49.6%
46 | Cc1cc(Br)ccc1-n1cc(C#N)c(N)c1C(=O)c1ccc(Br)cc1 | 94.3%
47 | Cn1cc(-c2cc3ncnc(Nc4ccc(NC(=O)Nc5cc(C(C)(C)C)on5)cc4)c3s2)cn1 | 22.2%
48 | Nc1cc(C(=O)N/N=C\c2ccc(OC(F)F)c(OC3CCCC3)c2)nn1CC(O)c1ccccc1 (configuration not stated) | 89.4%
49 | COc1ccc(C2CC(c3cccc(OCCCCOc4cccc(C5=NOC(c6ccc(OC)cc6)C5)c4)c3)=NO2)cc1 (configuration not stated) | 68.8%
50 | O=C(COc1ccc(/C=C2\C(=O)Nc3ccc(Cl)cc32)cc1)Nc1ccc(Cl)cc1 | 27.8%
51 | Cn1cc(-c2nnc(N)nc2-c2c[nH]c3ccc(F)cc23)c2cc(Br)ccc21 | 30.3%
52 | C[C@H](Nc1ncnc2ccc(-c3cnc(Cl)c(NS(C)(=O)=O)c3)cc12)c1ccccc1 | -57.8% (active)

Row | SMILES | growth
53 | O=C(CSc1nc2ccccc2c(=O)n1CCc1ccccc1)Nc1ccc(S(=O)(=O)Nc2ccc(Cl)nn2)cc1 | 84.6%
54 | NS(=O)(=O)c1ccc(Nc2nc(N/N=C/C=C/c3ccccc3)nc(Nc3ccccc3)n2)cc1 | 66.4%
55 | O=C1[C@H]2Cc3c([nH]c4ccccc34)[C@H](c3ccc(Br)cc3)N2C(=O)CN1C1CCN(CC2CCCCC2)CC1 | 96.7%
56 | CCc1cc2c(cc1Cl)nc1c(=O)[nH]c(=O)nc-1n2CCOCC(C)(C)C | 76.1%
57 | COc1ccc(-c2nc(C#N)c(N3CCC(S(=O)(=O)N4CCOCC4)CC3)o2)cc1 | 96.3%
58 | COC(=O)c1ccc(NC2=C(Cl)C(=O)c3nc(C)ccc3C2=O)cc1 | 68.5%
59 | Cc1ccccc1N1CCN(C2=C(Cl)C(=O)c3ncccc3C2=O)CC1 | 66.2%
60 | CC[C@]12C=CCN3CC[C@@]4(c5ccc(OC)cc5N(C)[C@H]4[C@@](O)(C(=O)OC)[C@@H]1OC(=O)CCN1CCc4ccccc4C1)[C@@H]32 | 99%
61 | Cc1nc(N)sc1-c1csc(Nc2ccc(C(F)(F)F)cc2)n1 | 22.2%
62 | Cn1cc(-c2nnc(N)nc2-c2c[nH]c3ccc(Br)cc23)c2cc(Br)ccc21 | 97.7%
63 | C#C[C@]1(O)CC[C@H]2[C@@H]3CC=C4c5sc(N(C)c6ccccc6)nc5CC[C@]4(C)[C@H]3CC[C@@]21C | 77%
64 | NS(=O)(=O)c1ccc(Nc2nc(Nc3ccccc3)nc(N3N=C(c4ccc(Cl)cc4)CC3c3ccc(Cl)cc3)n2)cc1 (configuration not stated) | 97.6%
65 | O=C(CCCCCCN1CC(=O)N2[C@@H](c3ccc(Cl)s3)c3[nH]c4ccccc4c3C[C@H]2C1=O)NO | 21.9%
66 | CCCCc1nc2c(N)nc3ccccc3c2n1Cc1cccc(CN)c1 | 76.3%
67 | N#C/C(=C\c1ccc(-c2ccc(Cl)c(Cl)c2)o1)C(=O)Nc1ncc(Cc2ccc(Cl)cc2)s1 | 48.6%
68 | O=C(Nc1ccc(Cl)c(C(F)(F)F)c1)Nc1ccc2oc(=O)ccc2c1 | 27.9%
69 | COc1ccc2[nH]cc(/C=N/Nc3ccnc4cc(Cl)ccc34)c2c1 | -98.3% (active)
70 | O=C1Nc2ccccc2/C1=C/c1ccc(OCC(=O)c2ccccc2)cc1 | 87.1%
71 | NS(=O)(=O)c1nnc(/N=C/c2c(O)[nH]c3ccccc23)s1 | 97%
72 | COc1cc(/C=C2/C(=O)Nc3ccc(Cl)cc32)ccc1OCc1ccc(Cl)cc1 | 70.2%
